Bioassay records (PubChem)
Hits are enriched below; roughly 4.5% of the tested compounds scored in any of these assays.
CSC inhib: cancer stem cell inhibition; cancer stem cell-like cells viability, luminescence; inhibition, % at 7.5 µM; 300,000 compounds, 1.1% hits; in the data active = inhibition above about 75%; tested in HMLE shEcad cells
aSyn 5UTR inh: MLPCN primary screen, SNCA 5' untranslated region; alpha-synuclein 5'UTR reporter, inhibitor activity; inhibition, % (tested at 7.5 µM); 300,000 compounds, 0.82% hits; in the data active = inhibition above about 60%;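 also: H4 neuroglioblastoma cells stably carrying SNCA 5'UTR luciferase fusion; 0% = DMSO wells and 100% = positive control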
Gli-Sufu block: blocks Gli-Sufu signaling in a luciferase reporter | Sufu-KO-LIGHT fibroblasts, Gli luciferase reporter luminescence | inhibition, % at 5 µM | 340,000 compounds, 0.74% hits;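 active = inhibition above about 55%, limit read from the data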;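 also: 0% = DMSO-treated cells and 100% = wells with medium but no cells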
Mdm2-MdmX inh: disrupts the human Mdm2-MdmX interaction; 330,000 compounds, 3% hits; SaOS-2 split-luciferase Mdm2/MdmX complementation, luminescence; inhibition, % at 8 µM; O15151+Q00987;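 active = inhibition of at least 50% at 8 µM in the primary screen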
Target sequence (O15151 whole entry, looked up): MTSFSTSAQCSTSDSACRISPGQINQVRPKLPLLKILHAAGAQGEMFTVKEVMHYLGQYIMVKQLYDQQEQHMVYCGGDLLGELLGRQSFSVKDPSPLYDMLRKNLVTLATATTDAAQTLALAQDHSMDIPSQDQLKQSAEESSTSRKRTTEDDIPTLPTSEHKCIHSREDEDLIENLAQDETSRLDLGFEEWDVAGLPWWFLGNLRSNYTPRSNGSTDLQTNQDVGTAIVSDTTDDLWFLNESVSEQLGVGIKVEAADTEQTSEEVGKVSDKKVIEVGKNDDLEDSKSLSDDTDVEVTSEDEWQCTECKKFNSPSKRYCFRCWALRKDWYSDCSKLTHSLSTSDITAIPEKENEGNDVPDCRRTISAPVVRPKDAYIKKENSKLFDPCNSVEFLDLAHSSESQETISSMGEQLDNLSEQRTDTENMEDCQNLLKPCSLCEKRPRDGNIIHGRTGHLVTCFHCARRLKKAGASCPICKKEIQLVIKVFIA
Target sequence (Q00987 whole entry, looked up): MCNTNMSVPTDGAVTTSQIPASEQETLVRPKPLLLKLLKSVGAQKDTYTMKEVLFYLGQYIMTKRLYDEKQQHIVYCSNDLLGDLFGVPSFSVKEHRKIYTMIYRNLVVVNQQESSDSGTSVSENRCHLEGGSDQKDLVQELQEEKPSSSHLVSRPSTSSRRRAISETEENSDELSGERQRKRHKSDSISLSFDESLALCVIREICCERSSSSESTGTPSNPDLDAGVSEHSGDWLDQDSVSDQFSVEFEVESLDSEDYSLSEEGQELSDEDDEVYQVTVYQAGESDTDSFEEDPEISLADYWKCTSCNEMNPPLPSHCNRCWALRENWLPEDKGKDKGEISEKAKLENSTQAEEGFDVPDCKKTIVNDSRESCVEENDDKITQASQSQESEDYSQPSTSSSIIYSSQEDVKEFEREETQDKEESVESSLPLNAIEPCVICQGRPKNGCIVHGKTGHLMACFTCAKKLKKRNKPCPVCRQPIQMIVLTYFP
Jurkat NFkB inh: lowers PMA/ionomycin-induced NF-kB signal in Jurkat cells; PMA/ionomycin-induced NF-kB luciferase reporter, luminescence; inhibition, % at 4 µM; 330,000 compounds, 0.53% hits; AID 435003; in the data active = inhibition above about 50%
697 NFkB inh: lowers PMA/ionomycin-induced NF-kB signal in 697 B cells | AID 435022 | 330,000 compounds, 0.33% hits | inhibition, % at 4 µM | 697 B-cell NF-kB luciferase reporter, 16 h; in the data active = inhibition above about 35%
Jurkat NFkB conf: inhibitors of the PMA/ionomycin-induced NF-kB reporter in Jurkat cells, retest; shares compounds with Jurkat NFkB inh; Jurkat NF-kB luciferase, 16 h; inhibition, % at 4 µM; 2,700 compounds, 27% hits; AID 435020;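 active = inhibition reaching about 45% at 4 µM in either replicate, limit read from the data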;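 also: plate controls were PMA/ionomycin stimulated DMSO wells for no effect and unstimulated DMSO wells for full effect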
697 NFkB conf: lowers PMA/ionomycin-induced NF-kB signal in 697 B cells | inhibition, % at 4 µM | 2,000 compounds, 35% hits | 697 B-cell NF-kB luciferase, 16 h | shares compounds with 697 NFkB inh | AID 449746; in the data active = inhibition mostly above about 28%, no sharp cut-off; inactive = mostly below about 22%
Mdm2 MdmX conf: confirmation of human Mdm2/MdmX interaction inhibitors; shares compounds with Mdm2-MdmX inh; Mdm2-MdmX binding, luminescent assay; inhibition, % at 8 µM; 10,000 compounds, 55% hits; in the data active = inhibition above about 40%
Full FLuc ctr: counter-screen for Mdm2/MdmX inhibitors: full-length luciferase; shares compounds with Mdm2-MdmX inh; SaOS-2 full-length luciferase counterscreen, luminescence; inhibition, % at 8 µM; 6,200 compounds, 77% hits; AID 504607;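 active = mean inhibition at 8 µM reaching about 37%, which flags the compound as non-specific, limit read from the data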;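 also: p53-null SaOS-2 cells with luciferase driven by a doxycycline-inducible promoter; compound on cells about two nights before reading with doxycycline added after day one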
Active calls of the source: *.

What do the screens show for `O=C(CC(Nc1ccccc1Cl)C(=O)O)c1ccccc1` (stereo not drawn)?
CSC inhib: -10; aSyn 5UTR inh: -94; Gli-Sufu block: 22; Mdm2-MdmX inh: -11; Jurkat NFkB inh: -256; 697 NFkB inh: -269; Jurkat NFkB conf: 17; 697 NFkB conf: -52

Results for COc1cccc(NC(=O)Nc2nc(-c3ccc(OC)c(OC)c3)cs2)c1 ?
CSC inhib: 104*; aSyn 5UTR inh: 41; Gli-Sufu block: 33; Mdm2-MdmX inh: 96*; Jurkat NFkB inh: 90*; 697 NFkB inh: 56*; Jurkat NFkB conf: 14; 697 NFkB conf: 3; Mdm2 MdmX conf: 98*; Full FLuc ctr: 52*

How did Cc1ccc(S(=O)(=O)N2CCC(C(=O)NCCC3=CCCCC3)CC2)c(C)c1 do in these assays?
CSC inhib: 12; aSyn 5UTR inh: 19; Gli-Sufu block: -1; Mdm2-MdmX inh: 17; Jurkat NFkB inh: -11; 697 NFkB inh: 12

How did CSc1ccc(/C=N\Nc2nncn2N)cc1 do in these assays?
CSC inhib: -4; aSyn 5UTR inh: -24; Gli-Sufu block: -3; Mdm2-MdmX inh: 11; Jurkat NFkB inh: -15; 697 NFkB inh: -2

Results for O=C(C[C@H]1C/C=C\C[C@H](NC(=O)OCC2c3ccccc3-c3ccccc32)C(=O)OC[C@H](Cc2ccccc2)NC1=O)N[C@H](CO)Cc1ccccc1 ?
Gli-Sufu block: 49; Mdm2-MdmX inh: 49; Jurkat NFkB inh: -10; 697 NFkB inh: -1

How did COC(=O)c1ccn(Cc2ccccc2Cl)n1 do in these assays?
aSyn 5UTR inh: -106; Gli-Sufu block: -25

How did COc1ccc(OC)c(NS(=O)(=O)c2ccc(N3CCCC3=O)cc2)c1 do in these assays?
CSC inhib: 57; aSyn 5UTR inh: 111*; Gli-Sufu block: 45; Mdm2-MdmX inh: 72*; Jurkat NFkB inh: 55*; 697 NFkB inh: 1; Jurkat NFkB conf: 55*; Mdm2 MdmX conf: 57*; Full FLuc ctr: 83*

How did CCN(CC)CCCNc1ccc(-c2nnc(-c3ccc(OCC(C)C)cc3)o2)cn1 do in these assays?
CSC inhib: 103*; aSyn 5UTR inh: 121*; Gli-Sufu block: -5; Mdm2-MdmX inh: 100*; Jurkat NFkB inh: 60*; 697 NFkB inh: -45; Jurkat NFkB conf: 26; Mdm2 MdmX conf: 88*; Full FLuc ctr: 24

Results for COc1ccc2c(Cn3cnc4cc([N+](=O)[O-])ccc4c3=O)cc(=O)oc2c1 ?
CSC inhib: 65; aSyn 5UTR inh: 72*; Gli-Sufu block: -23; Mdm2-MdmX inh: 60*; Jurkat NFkB inh: 70*; 697 NFkB inh: 15; Jurkat NFkB conf: 11; Mdm2 MdmX conf: 73*; Full FLuc ctr: 20

How did Nc1nc(-c2cccnc2)nn1C(=O)c1ccc(F)cc1 do in these assays?
aSyn 5UTR inh: 10; Gli-Sufu block: -5

What do the screens show for `COC(=O)c1[nH]c2c(c1C)C(=O)CC(c1cccc(OC)c1)C2` (stereo not drawn)?
CSC inhib: 67; aSyn 5UTR inh: 41; Gli-Sufu block: 35; Mdm2-MdmX inh: 54*; Jurkat NFkB inh: 62*; 697 NFkB inh: -54; Jurkat NFkB conf: 56*; Mdm2 MdmX conf: 59*; Full FLuc ctr: 92*

Results for CCCCS(=O)(=O)/C=C\C=C/S(=O)(=O)CCCC ?
CSC inhib: 111*; aSyn 5UTR inh: -9; Gli-Sufu block: 34; Mdm2-MdmX inh: 94*; Jurkat NFkB inh: 90*; 697 NFkB inh: -131; Jurkat NFkB conf: 63*; Mdm2 MdmX conf: 99*; Full FLuc ctr: 51*

What do the screens show for `CN1CCN(C(c2cccc(C(F)(F)F)c2)c2nnnn2C(C)(C)C)CC1` (stereo not drawn)?
CSC inhib: -7; aSyn 5UTR inh: -32; Gli-Sufu block: -2; Mdm2-MdmX inh: -6; Jurkat NFkB inh: 8; 697 NFkB inh: 10

What do the screens show for `COc1ccc(N=Cc2sc(O)c3ccccc23)cc1`?
CSC inhib: 7; aSyn 5UTR inh: -274; Gli-Sufu block: -142; Mdm2-MdmX inh: -158; Jurkat NFkB inh: -175; 697 NFkB inh: -299; Jurkat NFkB conf: 17; 697 NFkB conf: -71

How did COc1ccc(NC(=S)NNc2ccc([N+](=O)[O-])cc2S(=O)(=O)Nc2ccc(C)cc2C)cc1 do in these assays?
CSC inhib: 12; aSyn 5UTR inh: 13; Gli-Sufu block: -11; Mdm2-MdmX inh: 8; Jurkat NFkB inh: 2; 697 NFkB inh: -42

How did Cc1ccc2c(c1)Oc1ccc(NC(=O)CCl)cc1C(=O)N2 do in these assays?
CSC inhib: 45; aSyn 5UTR inh: -30; Gli-Sufu block: 23; Mdm2-MdmX inh: 92*; Jurkat NFkB inh: 64*; 697 NFkB inh: 17; Jurkat NFkB conf: 51*; Mdm2 MdmX conf: 87*; Full FLuc ctr: 54*

Results for COc1ccccc1N1CCN(C(=O)c2oc3ccc(Br)cc3c2C)CC1 ?
CSC inhib: 57; aSyn 5UTR inh: 23; Gli-Sufu block: -4; Mdm2-MdmX inh: 57*; Jurkat NFkB inh: 66*; 697 NFkB inh: -25; Jurkat NFkB conf: 6; Mdm2 MdmX conf: 58*; Full FLuc ctr: 54*

How did CNC[C@@H]1Oc2ccc(NS(=O)(=O)c3ccc(Cl)cc3)cc2C(=O)N([C@H](C)CO)C[C@@H]1C do in these assays?
CSC inhib: -13; Gli-Sufu block: -5; Mdm2-MdmX inh: -13; Jurkat NFkB inh: 0; 697 NFkB inh: 6

How did CN(C)c1ccc(/C=N/N=C/c2ccccc2O)cc1 do in these assays?
CSC inhib: 1; aSyn 5UTR inh: -171; Gli-Sufu block: -46; Mdm2-MdmX inh: -11; Jurkat NFkB inh: -161; 697 NFkB inh: -256; Jurkat NFkB conf: -30; 697 NFkB conf: -50

How did CCOc1ccc(S(=O)(=O)NCc2ccccn2)cc1NC(=O)c1ccccc1 do in these assays?
CSC inhib: 51; aSyn 5UTR inh: 37; Gli-Sufu block: 9; Mdm2-MdmX inh: 58*; Jurkat NFkB inh: 53*; 697 NFkB inh: -26; Jurkat NFkB conf: 46*; Mdm2 MdmX conf: 75*; Full FLuc ctr: 57*

Results for Cc1ccc(/C=C/c2ccc(N(C)C)cc2)[n+](C)c1 ?
CSC inhib: 12; aSyn 5UTR inh: 19; Gli-Sufu block: 85*; Mdm2-MdmX inh: 74*; Jurkat NFkB inh: 68*; 697 NFkB inh: 26; Jurkat NFkB conf: 41; Mdm2 MdmX conf: 33

Results for Cc1nn(-c2nc3ccccc3s2)c(C)c1Oc1ccccc1O ?
CSC inhib: inconclusive; aSyn 5UTR inh: -77; Gli-Sufu block: -10; Mdm2-MdmX inh: 77*; Jurkat NFkB inh: -194; 697 NFkB inh: inactive; Jurkat NFkB conf: -142; 697 NFkB conf: inactive; Mdm2 MdmX conf: 66*; Full FLuc ctr: 87*
